Results published in PubChem BioAssay (EPA / NIEHS).
Where “and” joins values, the source holds several entries; their conditions need not be identical. Equal entries are not always repeated. Some structures have more than one record in an assay (separate samples or runs), and their calls can disagree. Calls of active or inactive are those of the source. The calls were made as follows: active = hit-call score of the fitted dose curve at least 0.9, where 1 is the maximum; inactive = score below 0.9.

Experiments:
[1] = read-out: Urokinase-type plasminogen activator receptor (uPAR), PLAUR (gene 5329); assay: BSK_4H_uPAR: BioMAP Diversity Plus: 4H Assay for Urokinase-type plasminogen activator receptor (uPAR) Biomarker Activity (AID 2283030); settings: primary human endothelial cells (HUVEC); actives raise or lower the signal
Procedure, shortened: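 Chemicals are dosed onto human vascular endothelial primary cells (umbilical vein). After 24 h, uPAR is read by ELISA. Gain or loss of signal is fitted relative to DMSO.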

[2] = read-out: Vascular endothelial growth factor receptor 2 (Homo sapiens) (UniProt P35968); assay: BSK_4H_VEGFRII: BioMAP Diversity Plus: 4H Assay for Vascular endothelial growth factor receptor 2 (VEGFR2) Biomarker Activity (AID 2283031); settings: primary human endothelial cells (HUVEC); actives raise or lower the signal;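 as to AC50: cell-surface VEGFR2 protein level quantified by ELISA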
Procedure, shortened: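 VEGFRII levels on human vascular endothelial primary cells were determined by ELISA at 24 hours post-dosing, with gain- or loss-of-signal fitted against DMSO controls.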

[3] = read-out: Human Leukocyte Antigen - DR isotype (HLADR), HLA-DRA (gene 3122); assay: BSK_BE3C_HLADR: BioMAP Diversity Plus: BE3C Assay for Human Leukocyte Antigen - DR isotype (HLADR) Biomarker Activity (AID 2283032); settings: primary human bronchial epithelial cells; actives raise or lower the signal
Procedure, shortened: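 Human primary bronchial epithelial cells in the BE3C system were exposed to chemicals for 24 h, after which HLA-DR levels were quantified by ELISA. Activity was fitted bidirectionally, gain or loss of signal, against DMSO as negative control and baseline.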

[4] = read-out: Vascular cell adhesion molecule 1 (VCAM1), VCAM1 (gene 7412); assay: BSK_4H_VCAM1: BioMAP Diversity Plus: 4H Assay for Vascular cell adhesion molecule 1 (VCAM1) Biomarker Activity (AID 2283033); settings: primary human endothelial cells (HUVEC); actives raise or lower the signal
Procedure, shortened: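 Primary human umbilical vein endothelial cells were exposed to chemicals for 24 h, after which VCAM-1 was quantified by ELISA. Responses were fitted bidirectionally against DMSO as negative control and activity baseline.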

[5] = read-out: Interferon-gamma inducible Protein 10 (IP10), CXCL10 (gene 3627); assay: BSK_BE3C_IP10: BioMAP Diversity Plus: BE3C Assay for Interferon-gamma inducible Protein 10 (IP10) Biomarker Activity (AID 2283034); settings: primary human bronchial epithelial cells; actives raise or lower the signal
Procedure, shortened: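 Human primary bronchial epithelial cells were exposed to chemicals for 24 hours, after which IP-10 levels were measured by ELISA. Data were fitted bidirectionally against DMSO, which served as the negative control and activity baseline.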

[6] = read-out: Monokine induced gamma interferon (MIG), CXCL9 (gene 4283); assay: BSK_BE3C_MIG: BioMAP Diversity Plus: BE3C Assay for Monokine induced gamma interferon (MIG) Biomarker Activity (AID 2283035); settings: primary human bronchial epithelial cells; actives raise or lower the signal
Procedure, shortened: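 MIG level was determined by ELISA after 24 h chemical treatment of primary human bronchial epithelial cells. Values were fitted bidirectionally with DMSO as the negative control and activity baseline.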

[7] = read-out: Transforming growth factor beta 1 (TGFb1), TGFB1 (gene 7040); assay: BSK_BE3C_TGFb1: BioMAP Diversity Plus: BE3C Assay for Transforming growth factor beta 1 (TGFb1) Biomarker Activity (AID 2283036); settings: primary human bronchial epithelial cells; actives raise or lower the signal
Procedure, shortened: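 Human primary bronchial epithelial cells (BE3C system) were dosed with chemical and TGF-b1 levels measured by ELISA at 24 h. Activity was fitted bidirectionally relative to DMSO negative control as baseline.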

[8] = read-out: Plasminogen activator inhibitor-1 (PAI1), SERPINE1 (gene 5054); assay: BSK_BE3C_PAI1: BioMAP Diversity Plus: BE3C Assay for Plasminogen activator inhibitor-1 (PAI1) Biomarker Activity (AID 2283037); settings: primary human bronchial epithelial cells; actives raise or lower the signal
Procedure, shortened: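 Human primary bronchial epithelial cells were exposed to chemical for 24 h, then PAI-1 was quantified by ELISA. Activity was fitted bidirectionally relative to the DMSO negative control baseline.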

[9] = read-out: urokinase plasminogen activator (uPA), PLAU (gene 5328); assay: BSK_BE3C_uPA: BioMAP Diversity Plus: BE3C Assay for urokinase plasminogen activator (uPA) Biomarker Activity (AID 2283038); settings: primary human bronchial epithelial cells; actives raise or lower the signal
Procedure, shortened: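 Measured by ELISA: uPA from human primary bronchial epithelial cells 24 h after chemical treatment. Values derive from bidirectional curve fitting with DMSO serving as negative control. Total protein by SRB staining in parallel wells flagged overt cytotoxicity.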

[10] = read-out: Urokinase-type plasminogen activator receptor (uPAR), PLAUR (gene 5329); assay: BSK_BE3C_uPAR: BioMAP Diversity Plus: BE3C Assay for Urokinase-type plasminogen activator receptor (uPAR) Biomarker Activity (AID 2283039); settings: primary human bronchial epithelial cells; actives raise or lower the signal
Procedure, shortened: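 Primary human bronchial epithelial cells were dosed with chemical and harvested 24 h later; uPAR was quantified by ELISA. Activity was fitted bidirectionally against DMSO as negative control and baseline.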

[11] = read-out: Interleukin-6 (IL6), IL6 (gene 3569); assay: BSK_CASM3C_IL6: BioMAP Diversity Plus: CASM3C Assay for Interleukin-6 (IL6) Biomarker Activity for (AID 2283040); settings: primary human coronary artery smooth muscle cells; actives raise or lower the signal
[12] = read-out: Tissue plasminogen activator (tPA), PLAT (gene 5327); assay: BSK_BE3C_tPA: BioMAP Diversity Plus: BE3C Assay for Tissue plasminogen activator (tPA) Biomarker Activity (AID 2283041); settings: primary human bronchial epithelial cells; actives raise or lower the signal
Procedure, shortened: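 Human primary bronchial epithelial cells were dosed with chemical and tPA biomarker levels measured by ELISA 24 hours later. Activity was fitted bidirectionally against DMSO as negative control and baseline.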

[13] = read-out: Interleukin-8 (IL8), CXCL8 (gene 3576); assay: BSK_CASM3C_IL8: BioMAP Diversity Plus: CASM3C Assay for Interleukin-8 (IL8) Biomarker Activity (AID 2283042); settings: primary human coronary artery smooth muscle cells; actives raise or lower the signal;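 also: IL-8 protein level quantified by ELISA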
[14] = read-out: Human Leukocyte Antigen - DR isotype (HLADR), HLA-DRA (gene 3122); assay: BSK_CASM3C_HLADR: BioMAP Diversity Plus: CASM3C Assay for Human Leukocyte Antigen - DR isotype (HLADR) Biomarker Activity (AID 2283043); settings: primary human coronary artery smooth muscle cells; actives raise or lower the signal;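 also: cell-surface HLA-DR protein level quantified by ELISA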
[15] = read-out: Macrophage colony-stimulating factor (MCSF), CSF1 (gene 1435); assay: BSK_CASM3C_MCSF: BioMAP Diversity Plus: CASM3C Assay for Macrophage colony-stimulating factor (MCSF) Biomarker Activity (AID 2283044); settings: primary human coronary artery smooth muscle cells; actives raise or lower the signal;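 also: M-CSF protein amount quantified by ELISA after 24 h exposure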
[16] = read-out: Low-density lipoprotein receptor (LDLR), LDLR (gene 3949); assay: BSK_CASM3C_LDLR: BioMAP Diversity Plus: CASM3C Assay for Low-density lipoprotein receptor (LDLR) Biomarker Activity (AID 2283045); settings: primary human coronary artery smooth muscle cells; actives raise or lower the signal;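 also: LDLR protein level on the cell surface quantified by ELISA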
[17] = read-out: Monocyte Chemoattractant Protein-1 (MCP1), CCL2 (gene 6347); assay: BSK_CASM3C_MCP1: BioMAP Diversity Plus: CASM3C Assay for Monocyte Chemoattractant Protein-1 (MCP1) Biomarker Activity (AID 2283046); settings: primary human coronary artery smooth muscle cells; actives raise or lower the signal;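 also: MCP-1 level quantified by ELISA 24 h after dosing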
[18] = BSK_CASM3C_Proliferation: Cell Proliferation Assessment in the BioMAP Diversity Plus: CASM3C Assay (AID 2283047); settings: primary human coronary artery smooth muscle cells;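 also: sulforhodamine B total protein stain as relative cell number at 560 nm; sub-confluent cells exposed 48 h before staining; fitted both ways against DMSO so gain or loss of cell number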
[19] = read-out: Monokine induced gamma interferon (MIG), CXCL9 (gene 4283); assay: BSK_CASM3C_MIG: BioMAP Diversity Plus: CASM3C Assay for Monokine induced gamma interferon (MIG) Biomarker Activity (AID 2283048); settings: primary human coronary artery smooth muscle cells; actives raise or lower the signal;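 also: MIG protein level measured by ELISA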
[20] = read-out: serum amyloid A (SAA), SAA1 (gene 6288); assay: BSK_CASM3C_SAA: BioMAP Diversity Plus: CASM3C Assay for serum amyloid A (SAA) Biomarker Activity (AID 2283049); settings: primary human coronary artery smooth muscle cells; actives raise or lower the signal;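 also: SAA protein level quantified by ELISA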

Measured: AC50

CCOC(=O)C(O)(c1ccc(Cl)cc1)c1ccc(Cl)cc1
active: [1] 31.3 µM | [2] 27.9 µM | [4] 30.7 µM | [5] 31.1 µM | [8] 14.7 µM | [18] 30 µM
inactive: all other assays above

ClC1=C(Cl)[C@]2(Cl)[C@@H]3[C@H]4C[C@H]([C@@H]5O[C@H]45)[C@@H]3[C@@]1(Cl)C2(Cl)Cl
not listed: [7]
inactive: all other assays above

Cc1ccccc1[N+](=O)[O-]
not listed: [7]
inactive: all other assays above

c1cc2ccc3cccc4ccc(c1)c2c34
active: [4] 15.5 µM | [16] 9.87 µM
not listed: [7]
inactive: all other assays above

ClC1=C(Cl)[C@]2(Cl)[C@@H]3[C@@H]4C[C@@H]([C@H]5O[C@@H]45)[C@@H]3[C@@]1(Cl)C2(Cl)Cl
active: [20] 468 nM
not listed: [7] | [18]
inactive: all other assays above

O=C(O)C(F)(F)C(F)(F)C(F)(F)C(F)(F)C(F)(F)C(F)(F)C(F)(F)C(F)(F)C(F)(F)F
active: [1] 47 µM and 55 µM | [2] 43.2 µM and 55.4 µM | [3] 11.1 µM and 9.13 µM and 11.4 µM | [4] 33.8 µM and 46.9 µM and 46 µM | [5] 9.39 µM and 8.59 µM and 8.35 µM | [6] 28.6 µM and 26.9 µM and 12.7 µM | [8] 14.2 µM and 14.4 µM and 12.8 µM | [9] 16.1 µM and 7.94 µM | [10] 30.8 µM and 16.4 µM and 14.7 µM | [12] 14.9 µM and 14.1 µM and 14.5 µM
inactive: [1] | [2] | [9] | [11] | [13] | [14] | [15] | [16] | [17] | [18] | [19] | [20]

Clc1ccc(Cl)cc1
not listed: [7]
inactive: all other assays above

O=C(NC(=O)c1cc(F)c(F)cc1Cl)Nc1cc(F)ccc1N1CCC(C(=O)O)CC1
inactive: all assays above

Nn1cnnc1
not listed: [6]
inactive: all other assays above

CCC(=O)O[C@H]1CC[C@H]2[C@@H]3CCC4=CC(=O)CC[C@]4(C)[C@H]3CC[C@]12C
active: [1] 30.3 µM | [2] 28 µM | [3] 32.9 µM | [4] 37.4 µM | [18] 20 µM
not listed: [7] | [11]
inactive: all other assays above

CO/C=C(/C(=O)OC)c1ccccc1COc1cccc(C(F)(F)F)n1
active: [4] 4.02 µM | [5] 3.97 µM | [11] 5.93 µM | [13] 3.94 µM | [18] 5.66 µM
inactive: all other assays above

O=C(NC(=O)c1c(F)cccc1F)Nc1cc(Cl)c(OC(F)(F)C(F)F)c(Cl)c1
not listed: [6]
inactive: all other assays above
